Experiment [1] can be described thus: growth inhibition, single agent or in combination, cell-based, chromothripsis tumors, cisplatin or BGB combos (AID 1671449; in the data active = inhibition above about 80%;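 note: cells exposed for 96 hours; 0% = vehicle DMSO and 100% = killing by high DMSO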). To be noted: LFS_MB_P medulloblastoma cells.
Experiment [2] is described as follows: growth inhibition, single agent and combos, cell-based, chromothripsis tumors, cisplatin or BGB combos (AID 1671450; in the data active = inhibition above about 80%;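 note: cells exposed to compound for four days; 0% = vehicle DMSO and 100% = cell killing by high DMSO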). To be noted: HDN33 neuroblastoma cells, stronger effect = higher value.
The nature of experiment [3]: growth inhibition, single agents and combos, ICB984, cell-based, cisplatin or BGB combos, synergistic combos for chromothripsis tumors (AID 1671451).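 Note: cells exposed for 96 hours before readout; 0% = vehicle DMSO and 100% = killing by high DMSO.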 To be noted: ICB984 medulloblastoma cells, drug combinations, stronger effect = higher value.
Experiment [4] is described as follows: growth inhibition, single agents and combos, LFS_MB_1R, cell-based, cisplatin or BGB combos, synergistic combos for chromothripsis tumors (AID 1671452; in the data active = inhibition above about 80%;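 note: cells exposed for 96 hours before readout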). As to conditions: LFS_MB_1R medulloblastoma cells, stronger effect = higher value.
A short description of experiment [5]: growth inhibition, single agents and combos, HTB85, cell-based, BGB or cisplatin IC20 combos, synergistic combos for chromothripsis tumors (AID 1671453; in the data active = inhibition above about 80%;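 note: cells exposed for 96 hours before readout; 0% = vehicle DMSO and 100% = high DMSO killing control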). As to conditions: HTB85 osteosarcoma cells, drug combinations, stronger effect = higher value.
Experiment [6] is described as follows: growth inhibition, single agents and combos, CRL2098, cell-based, BGB or cisplatin IC20 combos, synergistic combos for chromothripsis tumors (AID 1671454; in the data active = inhibition above about 80%;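 note: cells exposed for 96 h before readout; 0% = vehicle DMSO and 100% = killing by high DMSO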). As to conditions: CRL2098 osteosarcoma cells, drug combinations, stronger effect = higher value.
Experiment [7] in a line: growth inhibition, single agents and combos, HD-MB03, cell-based, BGB or cisplatin IC20 combos, synergistic combos for chromothripsis tumors (AID 1671455; in the data active = inhibition above about 83%;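 note: 0% = vehicle DMSO and 100% = high DMSO as cytotoxic control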). To be noted: HD-MB03 medulloblastoma cells, stronger effect = higher value.
The nature of experiment [8]: growth inhibition, MDA-MB-436, cell-based, BGB or cisplatin combos, synergistic combos for chromothripsis tumors (AID 1671458).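 Note: cells exposed for 96 hours; 0% = vehicle DMSO and 100% = killing by high DMSO.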 As to conditions: MDA-MB-436 breast carcinoma growth inhibition, drug combinations, stronger effect = higher value.
Experiment [9] in a line: BT084 cell growth, single and combined drugs, ICGC_MB145, cisplatin and BGB IC40 combos (AID 1671461; in the data active = inhibition above about 80%;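 note: cells exposed to drugs for 96 hours; 0% = vehicle DMSO and 100% = high DMSO full killing control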). As to conditions: BT084 medulloblastoma cells, drug combinations, stronger effect = higher value.
The nature of experiment [10]: RCMB18 cell growth, single agent and combined, cisplatin and BGB IC40 combos (AID 1671462; in the data active = inhibition above about 80%;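 note: cells exposed to compound for four days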). To be noted: RCMB18 medulloblastoma cells, stronger effect = higher value.
Experiment [11] in a line: CRL1545 cell growth, single agent and combined, cisplatin and BGB IC20 combos (AID 1671464; in the data active = inhibition above about 80%;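 note: cells exposed to compound for 96 hours before readout; 0% = vehicle DMSO and 100% = high DMSO killing control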). As to conditions: CRL1545 osteosarcoma cells, stronger effect = higher value.
For experiment [12], the system named is Hepatitis C virus NS3 helicase. Briefly: blockers of NS3h binding to ssDNA – biochemical, fluorescence polarization, LOPAC1280 library, primary screen (AID 687035; in the data active = inhibition above about 37%). To be noted: Purified HCV NS3 helicase, Cy5-dT15 ssDNA binding fluorescence polarization; stronger effect = higher value; concentration not given here. For orientation: In fluorescence polarisation assays a small probe gives low polarisation when free and higher when bound to something large.

A short description of experiment [13]: compounds altering Cy5-DNA-NS3h complex signal – biochemical, LOPAC1280, artefact control for HCV NS3 helicase inhibitor project (AID 687037). As to conditions: Cy5-DNA-NS3h complex fluorescence interference counterscreen. A general note: The purpose of a counterscreen is to sort out artefacts and off-target activity.
Experiment [14] can be described thus: blockers of cellular phospholipid synthesis – cell-based, LOPAC library, screen 4, primary screen (AID 1347384). To be noted: animal cells, phospholipid biosynthesis inhibition screen; at 10 µM.
The nature of experiment [15]: viability loss in pontine glioma line – cell-based, SU-DIPG-IV, MIPE4.0, CellTiter-Glo, qHTS, dose response (AID 1347063; cut-off not given, nearly all actives have AC50 up to about 30 µM;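 note: compound exposure lasted 48 hours before the viability readout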). As to conditions: CellTiter-Glo ATP luminescence.
[16] abbreviates: measured here: combination with BGB IC40, at 0.05 µM.
The mark [17] stands for this setting: measured here: with BGB IC20 combination, at 0.5 µM.
Where [18] appears, read: measured here: with cisplatin IC20 combination, at 0.5 µM.
Setting [19] is: measured here: combination with cisplatin, at 0.5 µM.

Molecules are shown by their SMILES. Results filed as inconclusive are left out. Activity calls are given as the source filed them. Unless noted, the rule behind the calls is not given here.

One may read the inhibition as the change of the read-out against control, counted positive when it falls. One may read the AC50 as the concentration at which the activity in the assay is half-maximal.

Turning to `O=c1[nH]c(-c2ccc(C(F)(F)F)cc2)nc2c1CSCC2`, the inhibition in [1] (at 0.5 µM, stronger effect = higher value) was -18.1% (inactive); in experiment [1] (measured here: combination with BGB IC20, at 0.005 µM), 0.844%; in [1] (measured here: combination with BGB IC40, at 0.005 µM), 12.4%; in [1] (setting [16]) it was -21.3%; in experiment [1] (measured here: combination with cisplatin, at 0.5 µM, stronger effect = higher value) it was -36.1%; in experiment [1] (measured here: combination with cisplatin, at 5 µM, stronger effect = higher value) it was -17.2%. The inhibition in experiment [2] (BGB combo, at 5 µM) was 8.65%; in experiment [2] (at 0.5 µM), -7.61% (inactive); in experiment [2] (cisplatin combo, at 5 µM), 8.16%; in experiment [2] (setting [17]), -5.54%; in experiment [2] (setting [18]), -17.8%; in experiment [2] (single agent, at 5 µM), 38.9%. In addition, the inhibition is -4.67% in experiment [3] (BGB IC20 combo, at 0.005 µM); -45.8% in experiment [3] (BGB IC40 combo, at 0.005 µM); -11.7% in experiment [3] (BGB IC40 combo, at 0.05 µM); -27.1% (inactive) in experiment [3] (at 0.5 µM); -15.7% in [3] (cisplatin combo, at 0.05 µM); -29.5% in experiment [3] (cisplatin combo, at 0.5 µM). In addition, the inhibition is -33.3% in experiment [3] (cisplatin combo, at 5 µM); -7.99% in experiment [3] (measured here: 5 uM single agent, at 5 µM); -9.31% (inactive) in [4] (at 0.5 µM); -26% in experiment [4] (setting [16]); -13.9% in experiment [4] (setting [19]); -59% in experiment [4] (measured here: combination with cisplatin, at 5 µM). For the same compound, the inhibition is -23.5% (inactive) in experiment [5] (at 0.5 µM); -23% in [5] (measured here: with BGB IC20, at 0.5 µM); -21.9% in experiment [5] (measured here: with BGB IC20, at 5 µM); -30.4% in experiment [5] (measured here: with cisplatin IC20, at 0.5 µM); -19.6% in experiment [5] (measured here: with cisplatin IC20, at 5 µM); 3.2% in [5] (single agent, at 5 µM). The inhibition in [6] (at 0.5 µM) is -39.2% (inactive); in [6] (measured here: combination with BGB at IC20, at 0.5 µM) it was -20.7%; in [6] (measured here: combination with cisplatin at IC20, at 0.5 µM) it was -76.4%; in [7] (at 0.5 µM) it was -8.71% (inactive); in experiment [7] (measured here: combo with BGB at IC20, at 0.5 µM), -15.3%; in experiment [7] (measured here: combo with cisplatin at IC20, at 0.5 µM), -8.24%. Moreover, the inhibition is -4.6% (inactive) in [8] (at 0.5 µM); -1.61% in experiment [8] (measured here: BGB combination, at 0.5 µM); -2.42% in experiment [8] (measured here: BGB combination, at 5 µM); -18.2% in [8] (measured here: cisplatin combination, at 0.5 µM); -5.9% in experiment [8] (measured here: cisplatin combination, at 5 µM); -4.59% (inactive) in [9] (at 0.5 µM). For the same compound, the inhibition in experiment [9] (cisplatin combination, at 0.5 µM) was -17.6%; in experiment [9] (cisplatin combination, at 5 µM) it was -12.8%; in [9] (measured here: BGB IC40 combination 0.05 uM, at 0.05 µM), 7.96%; in [9] (single agent, at 5 µM), -20.3%; in experiment [10] (at 0.5 µM), -18.1% (inactive); in [10] (cisplatin combo, at 5 µM), -47.8%. The inhibition in experiment [10] (measured here: BGB IC40 combination, at 0.05 µM) is -24.5%; in experiment [10] (setting [19]), -29.6%; in experiment [10] (single agent, at 5 µM), 13.3%; in experiment [11] (at 0.5 µM) it was -34.9% (inactive); in [11] (setting [17]), -20.3%; in experiment [11] (setting [18]), -44.5%. For the same compound, the inhibition in experiment [11] (single agent, at 0.05 µM) was -54.3%; in experiment [11] (single agent, at 5 µM) it was -18.2%.
As to `NC(=O)c1ccc2[nH]ccc2c1`, in experiment [12], the inhibition is 0% (inactive). Besides, in experiment [13], the fluorescence ratio (interference) is 1 (inactive). Moreover, the compound was called inactive in [14].
Turning to `N#Cc1c(O)c2c(-c3ccc(-c4ccccc4O)cc3)csc2[nH]c1=O`, the compound was classed as inactive in experiment [15].
Turning to `O=C(O)C1CCCN(CCC=C(c2ccccc2)c2ccccc2)C1` (centres undefined), the inhibition in [12] is -1% (inactive). Moreover, the fluorescence ratio (interference) in [13] is 0.9 (inactive). In [15], the call was inactive.
Consider `CCCCC[C@H](O)/C=C/[C@H]1[C@H](O)CC(=O)[C@@H]1C/C=C\CCCC(=O)O`, for which the result in experiment [15] was inactive.
Still for that read-out and setting: in the case of `Fc1ccc(Cl)cc1-c1nc(Nc2ccncc2)c2nccnc2n1` it was “inactive”.
Take `CC(Oc1ccc(O)cc1)(P(=O)(O)O)P(=O)(O)O`: the call in [15] was inactive.
Take `O=C(O)CCc1ccc(NCc2cccc(Oc3ccccc3)c2)cc1`: the inhibition in experiment [12] is 0% (inactive). Moreover, the fluorescence ratio (interference) in experiment [13] is 1 (inactive). The result in experiment [15] and in [14] was inactive.
In the case of `COc1cccc(-c2cc(=O)c3ccccc3o2)c1N`, in experiment [12], the inhibition is -1% (inactive). The fluorescence ratio (interference) in experiment [13] is 1 (inactive). Moreover, in [14], the outcome was inactive.
With `O=C(O)c1ccc2cc(-c3ccc(O)c(C45CC6CC(CC(C6)C4)C5)c3)ccc2c1`, in experiment [15], the AC50 was 332 nM (active).

(Values after PubChem BioAssay.)
